An excerpt weighted towards active compounds, which were near 0.92% of everything screened.
BLM inh: blocks DNA unwinding by human BLM helicase | P54132 | recombinant BLM DNA unwinding, fluorescence dequenching | Potency, µM (highest dose often 56.1 µM), for inactives: at the top dose activity change, negative = inhibition, hits mostly inhibitors | 0.2% of 350,000 active | AID 2528;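 note: plate controls were vehicle for no effect and no enzyme for full effect; nearly all actives have a fitted effect of over 35% in size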
APE1 inh-1: inhibitors of human APE1 endonuclease. P27695. recombinant APE1, TAMRA/BHQ-2 abasic DNA cleavage fluorescence. Potency, µM (doses to about 65.8 µM), for the others: at the highest dose activity change, negative = inhibition, actives largely listed as inhibitors. 0.35% of 350,000 active;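 note: plate controls were vehicle for no effect and reference inhibitor for full effect; nearly all actives have a fitted effect of over 55% in size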
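Endonuclease cleavage of a quenched abasic-site DNA duplex (50 nM) by APE1 (0.75 nM) was tracked by TAMRA dequenching. Compounds were preincubated with enzyme 15 min at room temperature; data normalized to buffer-only and DMSO wells plus NSC13755 control.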
WRN helicase inh: blocks human WRN helicase; AID 651768; 0.46% of 360,000 active; WRN helicase unwinding, fluorescent forked duplex, kinetic; Q14191; Potency, µM (doses to about 114 µM), without a hit: at the highest dose activity change, negative = inhibition, usual class: inhibitors; note: nearly all actives have a fitted effect of over 55% in size
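WRN at 20 nM final was preincubated with compound for 15 min at room temperature; reaction started with 100 nM forked duplex oligonucleotide carrying fluorophore and quencher plus 2 mM ATP (final). Unwinding followed kinetically by red fluorescence (ex 525/em 598 nm).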
L3MBTL1 inh: L3MBTL1 (human) inhibition. AID 485360. Q9Y468. Potency, µM (titrated, usually from 57.1 µM), without a hit: top-dose activity, negative = inhibition, usual class: inhibitors. 0.66% of 230,000 active. AlphaScreen L3MBTL1–H3K9me1 peptide binding; note: nearly all actives have a fitted effect of over 60% in size
Target sequence (Q9Y468 whole entry, looked up): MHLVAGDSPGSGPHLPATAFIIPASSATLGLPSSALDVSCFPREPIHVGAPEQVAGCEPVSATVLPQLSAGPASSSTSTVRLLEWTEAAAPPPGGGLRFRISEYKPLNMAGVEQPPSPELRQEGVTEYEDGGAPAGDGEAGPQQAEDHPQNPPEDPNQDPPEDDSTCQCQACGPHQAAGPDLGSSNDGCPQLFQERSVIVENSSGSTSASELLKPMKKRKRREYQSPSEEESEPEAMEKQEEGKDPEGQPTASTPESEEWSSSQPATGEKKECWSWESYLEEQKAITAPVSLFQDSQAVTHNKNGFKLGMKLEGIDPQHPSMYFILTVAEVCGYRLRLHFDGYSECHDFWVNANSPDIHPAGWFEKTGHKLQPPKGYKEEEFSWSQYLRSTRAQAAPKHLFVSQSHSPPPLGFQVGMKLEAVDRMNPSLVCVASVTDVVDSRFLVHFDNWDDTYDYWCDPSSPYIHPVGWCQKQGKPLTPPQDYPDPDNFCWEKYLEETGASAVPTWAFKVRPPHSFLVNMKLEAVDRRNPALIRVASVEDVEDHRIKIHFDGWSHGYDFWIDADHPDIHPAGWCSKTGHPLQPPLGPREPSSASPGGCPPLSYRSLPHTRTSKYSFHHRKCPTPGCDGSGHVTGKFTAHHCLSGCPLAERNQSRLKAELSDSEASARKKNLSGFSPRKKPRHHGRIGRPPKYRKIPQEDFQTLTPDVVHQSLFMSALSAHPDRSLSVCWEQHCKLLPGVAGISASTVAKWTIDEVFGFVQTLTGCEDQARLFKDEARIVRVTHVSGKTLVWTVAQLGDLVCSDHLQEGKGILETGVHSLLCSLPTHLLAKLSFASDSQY
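L3MBTL1 (50 nM) pre-complexed 30 min with biotinylated H3(1-15)K9me1 peptide (75 nM), then compounds added for 30 min at room temperature; AlphaScreen streptavidin donor/nickel chelate acceptor beads (10 ug/mL final) read after 30 min dark incubation.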
RECQ1 helicase: inhibitors of human RECQ1 DNA helicase. P46063. RECQ1 DNA unwinding, red fluorescence kinetic read. Potency, µM (titrated, usually from 57.3 µM), inactives show at the top dose activity, negative = inhibition, usual class: inhibitors. 0.54% of 240,000 active. AID 2549;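 note: plate controls were vehicle for no effect and no enzyme for full effect; nearly all actives have a fitted effect of over 30% in size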
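RECQ1T1 50 nM; forked duplex (20 bp + 30-nt ss tails) 200 nM, ATP 2 mM final; pH 8.0, 2 mM MgCl2, 2.5 ug/ml poly(dI-dC); 15 min compound preincubation; discontinuous kinetic read over 2 h at RT.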
DNA dye displace: DNA dye displacement counter-screen activity; 7% of 480 active; Potency, µM (series often up to 28.5 µM), inactives show top-dose activity change, negative = inhibition, most hits filed as inhibitors; shares compounds with APE1 inh-1; DNA fluorescent dye displacement counterscreen, fluorescence;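 note: loss of thiazole orange fluorescence as the dye is displaced from duplex DNA; 0% = ThO with dsDNA and no compound and -100% = ThO without dsDNA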
EndoIV counter: Endo IV (E. coli) inhibition counter-screen; shares compounds with APE1 inh-1; E. coli Endo IV, fluorogenic AP-site DNA cleavage; Potency, µM (highest dose often 27.1 µM), for inactives: top-dose activity change, negative = inhibition, hits mostly inhibitors; 4% of 560 active;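 note: plate controls were uninhibited enzyme wells for no effect and no enzyme buffer wells for full effect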
APE1 inh-2: APE1 (human) endonuclease inhibition, confirmation | Potency, µM (highest dose often 57.1 µM), without a hit: at the top dose activity change, negative = inhibition, actives largely listed as inhibitors | purified APE1, fluorogenic abasic-site DNA cleavage | AID 2572 | 44% of 750 active | shares compounds with APE1 inh-1; note: nearly all actives have a fitted effect of over 30% in size
APE1 FP inh: APE1 (human) DNA binding inhibition, fluorescence polarization | Potency, µM (highest dose often 28.5 µM), for inactives: at the highest dose activity, negative = inhibition, most hits filed as inhibitors | 7% of 480 active | shares compounds with APE1 inh-1 | APE1 binding to TAMRA-labelled double-stranded DNA, fluorescence polarization displacement | AID 2573
* = called active by the depositor; i = inactive; ? = inconclusive; nt = no result shown; [ ] = dose if it differs, or a comment. Calls come from the whole dose curve; as a rule, active = well fitted curve in the direction sought with a large enough effect; inconclusive = small, poorly fitted or top-dose-only effect, or another doubt; inactive = no such curve, though single readings can be large; an effect the other way counts as inactive or inconclusive. Unless noted, % is set by controls: 0 for no effect and ±100 for the full control effect; potency is the fitted concentration of half-maximal effect.

SMILES | BLM inh | APE1 inh-1 | WRN helicase inh | L3MBTL1 inh | RECQ1 helicase | EndoIV counter | APE1 inh-2 | others
COC(=O)c1cc2oc3ccccc3c2n1Cc1ccccn1 | -2% | ? | -7% | nt | -3% | 2% | -2%[24.4 µM] | DNA dye displace=-9%;APE1 FP inh=8%
O=c1cc(-c2ccc(O)cc2)oc2c(C3OCC(O)C(O)C3O)c(O)c(C3OC(CO)C(O)C(O)C3O)c(O)c12 (stereo unspecified) | -12% | 20µM* | -2% | nt | -15% | -4% | 4.5µM* | DNA dye displace=-7%;APE1 FP inh=1%
CC(C)(C)n1ncc2c(=O)n(Cc3cccc(C(F)(F)F)c3Cl)cnc21 | nt | -1% | nt | nt | nt | nt | nt
O=C1[C@H]2O[C@@H]2[C@@H](O)[C@H]2[C@H]1CCn1c(=O)n(Cc3cc4c(cc3Cl)OCO4)c(=O)n12 | 6%[12.4 µM] | 34%[12.4 µM] | nt | nt | 3%[11.5 µM] | nt | nt
Cc1cc(=O)oc2c(CN3CCCC3)c(O)c(Cl)cc12 | -4% | 62% | -12% | nt | nt | nt | nt
CCOC(=O)NC1(Nc2ccc(Cl)cn2)Oc2ccccc2O1 | -7% | 2.5µM* | nt | 11µM* | 22µM* | nt | -22%
CC(C)c1ccc(NS(=O)(=O)c2ccc3nc(-c4ccccc4)[nH]c3c2)cc1 | -2% | nt | nt | nt | nt | nt | nt
C=C1CCN(C(Cc2ccccc2)C(=O)NCc2ccc(Cl)cc2)S(=O)(=O)c2ccccc21 (stereo unspecified) | -14% | 9% | nt | nt | -8% | nt | nt
NC(=O)c1cc[n+](CC2=C(C(=O)O)N3C(=O)[C@@H](NC(=O)[C@@H](c4ccccc4)S(=O)(=O)[O-])[C@H]3SC2)cc1 | nt | ? | nt | nt | -4% | 3%[57.1 µM] | -76%
Cn1cnnc1SCC(=O)Nc1nc(-c2ccccc2)cs1 | -22% | ? | -6% | -6% | -4% | -1% | ? | DNA dye displace=-8%;APE1 FP inh=8%
O=C(COC(=O)CCNS(=O)(=O)c1cccc(C(F)(F)F)c1)NC(=O)NC1CCCCC1 | -6% | ? | -5% | nt | -11% | 0% | ? | DNA dye displace=-10%;APE1 FP inh=3%
CS(=O)(=O)c1nc([N+](=O)[O-])nn1CCCc1ccccc1 | nt | nt | -6% | nt | nt | nt | nt
CNc1ncnc(Sc2nc(N)nc3nc[nH]c23)c1[N+](=O)[O-] | nt | nt | -5% | nt | nt | nt | nt
CSCC[C@@H](N)C(=O)O | nt | -1% | nt | nt | 0% | nt | nt
COc1ccc(/C=N/Nc2snc(SC)c2C#N)cc1OC | -10% | 7% | -12% | -23% | -15% | nt | nt
O=C(CSc1nc(O)cc(=O)[nH]1)N1c2ccccc2Sc2ccccc21 | -2% | 0% | -12% | -14% | -5% | nt | nt
O=C(N/N=C/c1c[nH]c2ccc(Br)cc12)c1ccncc1 | ? | -4% | ? | -12% | -6% | nt | -12%
Cc1ccc2oc(=O)c3cnn(CC(=O)N4CCN(c5cc(Cl)ccc5C)CC4)c3c2c1 | -2% | nt | nt | nt | nt | nt | nt
O=C(CSc1nnc(-c2cccc(S(=O)(=O)N3CCCC3)c2)n1-c1ccccc1)Nc1ccc(C(=O)O)cc1 | ? | -2% | 50µM* | nt | -13% | nt | ?
CC(C)CN(C[C@@H](O)[C@H](Cc1ccccc1)NC(=O)O[C@@H]1CCOC1)S(=O)(=O)c1ccc(N)cc1 | nt | -2% | nt | nt | nt | nt | nt
Cc1ccc2oc(=O)n(CC(=O)OC(C)C)c2c1 | 3% | ? | 10% | 0% | -8% | -4% | -8%[24.4 µM] | DNA dye displace=-11%;APE1 FP inh=?
CCN(CC)CCCNc1nc(-c2ccccc2)nc2ccccc12 | 91% | 6% | -1% | 1% | 0% | nt | nt
O=C(Nc1cccc(C(F)(F)F)c1)Nc1cc(Cl)ccc1C(=O)O | -3% | -2% | nt | nt | -12% | nt | nt
COc1ccc(-c2coc3cc(O)ccc3c2=O)cc1O | -5% | ? | 2% | -16% | -31% | 6% | -10%[24.4 µM] | DNA dye displace=-7%;APE1 FP inh=-6%
O=c1c(-c2cc(O)c(O)c(O)c2)coc2cc(O)c(O)c(O)c12 | 11µM* | 0.32µM* | nt | nt | 1.3µM* | 7%[57.1 µM] | 0.4µM*
SMILES | BLM inh | APE1 inh-1 | WRN helicase inh | L3MBTL1 inh | RECQ1 helicase | EndoIV counter | APE1 inh-2 | others
O=C(O)c1cc(-c2ccc(/C=N/N3C(=O)C4C5C=CC(C6CC56)C4C3=O)o2)ccc1Cl (stereo unspecified) | -3% | ? | -1%[11.6 µM] | ? | -11% | nt | ?
O=C(Nc1ccc(-c2ccc3nncn3n2)cc1)c1ccc(Br)o1 | -11% | -2% | ? | nt | -25% | nt | -41%
O=c1n(Cc2ccccc2)nc2n1-c1cc(Cl)ccc1OC2 | -5% | nt | nt | nt | nt | nt | nt
O=C(Nc1nccs1)c1cn(-c2ccccc2)nc1-c1ccncc1 | -15% | 7% | -13% | -4%[11.4 µM] | -12% | nt | -17%
O=C(CSc1nc2ccccc2c(=O)[nH]1)Nc1ccc(C(=O)O)cc1 | -2% | -7% | -30% | -5% | 16% | nt | -9%
COc1ccc(/C(C)=N/Nc2ccccc2Cl)c(O)c1 | -5% | ? | -19% | -15% | -10% | nt | ?

Screens: PubChem, National Center for Advancing Translational Sciences (NCATS)
